Inconclusive results are not listed. Entries that show only a call come without a potency. The source made the active and inactive calls. The call rests on the fitted dose curve; in most records, active means well fitted inhibition curve with a large enough effect; inconclusive means small, poorly fitted or top-dose-only effect; inactive means flat fitted curve, though single readings scatter.
Potency means the concentration at half of the fitted maximal effect.

The first test concerns CP217. Kind of test: qHTS profiling for inhibitors of Plasmodium falciparum proliferation (AID 504749). Further: nearly all actives have a fitted effect of over 60% in size. As to conditions: P. falciparum in erythrocytes, SYBR Green DNA, 72 h; series mostly up to 28.7 µM. In outline:
(§1)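 SYBR Green fluorescence of parasite DNA, read after lysis and overnight dark incubation, measured growth over 72 h in erythrocyte culture at 0.3% parasitemia and 2.5% hematocrit. Data normalised to DMSO and 0.29 uM artemisinin, with plate-drift correction.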
On to `COc1ccc(-c2cc(=S)ss2)cc1`, for which the Potency entry is “inactive”. As for `CCCCCCCCCCCCCCCCCC(=O)O`, the Potency entry is “inactive”. On the same count and under the same terms, under `CN1CCN(c2cc3c(nn2)Oc2ccccc2N3C)CC1` stands “inactive”; under `Clc1ccccc1-c1nc(-c2ccncc2)no1`, “inactive”; under `Cc1ccc(O)c(-n2nc3ccccc3n2)c1`, “inactive”. For the compound `CCCCCC[C@@H](O)C/C=C\CCCCCCCC(=O)O`, the Potency result was “inactive”. The same measure, in the same setting: as for `Cc1cc(O)c2ccccc2c1O`, the entry is “inactive”. For `CN1[C@@H]2CC[C@H]1CC(OC(c1ccccc1)c1ccccc1)C2` (stereo partly drawn), the Potency was 12.6 µM (active). With `Nc1ccc(C(=O)O)c(O)c1`, the Potency result was “inactive”. Consider `CCOc1ccc2nc(S(N)(=O)=O)sc2c1`, for which the Potency entry is “inactive”. In the case of `CCCCCCCCCCCC(=O)[O][Sn]([CH2]CCC)([CH2]CCC)[O]C(=O)CCCCCCCCCCC`, the Potency result is “inactive”. As for `O=C(O)c1cc(O)c(O)c(O)c1`, the Potency result is “inactive”. The same measure, in the same setting: as for `Nc1cc(-c2ccncc2)c[nH]c1=O`, the entry is “inactive”; as for `CCCCCCCCCCCCCCCC(=O)OC(C)C`, “inactive”; as for `O=C(O)COc1ccc(C(=O)c2cccs2)c(Cl)c1Cl`, “inactive”. Take `CCCSc1ccc2nc(NC(=O)OC)[nH]c2c1`: the Potency entry was “inactive”. With `O=C1CN(/N=C/c2ccc(-c3ccc([N+](=O)[O-])cc3)o2)C(=O)N1`, the Potency result is “inactive”.

With `CN(C)c1ccc(C(=C2C=CC(=[N+](C)C)C=C2)c2ccccc2)cc1`, the Potency was 11.2 µM (active). The same measure, in the same setting: under `COc1cc(/C=C/C(=O)N2CCN(CC(=O)N3CCCC3)CC2)cc(OC)c1OC` stands “inactive”; under `O=C(/C=C/c1ccccc1)NCCO`, “inactive”.

For `Cc1[nH]cnc1CN1CCc2c(c3ccccc3n2C)C1=O`, the Potency entry is “inactive”. Still for that read-out and setting: as for `CC1OC1P(=O)(O)O` (stereo not drawn), the entry is “inactive”; as for `O=C(O)c1ccccc1Nc1cccc(C(F)(F)F)c1`, “inactive”; as for `O=C(O)Cc1ccc(-c2ccccc2)cc1`, “inactive”.

A further test concerns CP237. The description is as above. As to conditions: P. falciparum in erythrocytes, SYBR Green DNA, 72 h; series mostly up to 28.7 µM. In outline:
as §1
Take `COc1ccc(-c2cc(=S)ss2)cc1`: the Potency result is “inactive”.

Regarding `CCCCCCCCCCCCCCCCCC(=O)O`, the Potency entry was “inactive”. For the compound `CN1CCN(c2cc3c(nn2)Oc2ccccc2N3C)CC1`, the Potency result was “inactive”. Same read-out and setting: under `CC(=O)[C@]1(O)Cc2c(O)c3c(c(O)c2[C@@H](O[C@H]2C[C@H](N)[C@H](O)[C@H](C)O2)C1)C(=O)c1c(O)cccc1C3=O` stands 2.51 µM (active); under `CN1[C@@H](CC(=O)c2ccccc2)CCC[C@H]1C[C@H](O)c1ccccc1`, 7.94 µM (active); under `Clc1ccccc1-c1nc(-c2ccncc2)no1`, “inactive”. On the same count and under the same terms, under `Cc1ccc(O)c(-n2nc3ccccc3n2)c1` stands “inactive”; under `CCCCCC[C@@H](O)C/C=C\CCCCCCCC(=O)O`, “inactive”; under `Cc1cc(O)c2ccccc2c1O`, “inactive”.

In the case of `Nc1ccc(C(=O)O)c(O)c1`, the Potency entry is “inactive”.

As to `CCOc1ccc2nc(S(N)(=O)=O)sc2c1`, the Potency entry is “inactive”. Still for that read-out and setting: under `CCCCCCCCCCCC(=O)[O][Sn]([CH2]CCC)([CH2]CCC)[O]C(=O)CCCCCCCCCCC` stands 10 µM (active). On to `O=C(CCN1CCN(CCO)CC1)N1c2ccccc2Sc2ccc(C(F)(F)F)cc21`, for which the Potency is 10 µM (active). As for `CC(N)C(=O)OC(C)(C)Cc1ccc(Cl)cc1` (stereo not drawn), the Potency is 4.47 µM (active). Still for that read-out and setting: as for `Nc1cc(-c2ccncc2)c[nH]c1=O`, the entry is “inactive”. With `CCCCCCCCCCCCCCCC(=O)OC(C)C`, the Potency result is “inactive”. `O=C(O)COc1ccc(C(=O)c2cccs2)c(Cl)c1Cl`: the Potency entry was “inactive”. As for `CCCSc1ccc2nc(NC(=O)OC)[nH]c2c1`, the Potency result was “inactive”. Regarding `CN(C)c1ccc(C(=C2C=CC(=[N+](C)C)C=C2)c2ccccc2)cc1`, the Potency was 8.91 µM (active).

Turning to `COc1cc(/C=C/C(=O)N2CCN(CC(=O)N3CCCC3)CC2)cc(OC)c1OC`, the Potency result was “inactive”.

With `O=c1[nH]c2ccccc2n1CCCN1CCN(C(c2ccccc2)c2ccccc2)CC1`, the Potency is 8.91 µM (active).

Turning to `CCCC(=O)OC[C@@H](OC(=O)CCC)[C@@H](OC(=O)CCC)[C@H](Cn1c2nc(=O)[nH]c(=O)c-2nc2cc(C)c(C)cc21)OC(=O)CCC`, the Potency entry is “inactive”.

As to `O=C(/C=C/c1ccccc1)NCCO`, the Potency entry is “inactive”.

`Cc1[nH]cnc1CN1CCc2c(c3ccccc3n2C)C1=O`: the Potency result is “inactive”. The same measure, in the same setting: as for `CC1OC1P(=O)(O)O` (stereo not drawn), the entry is “inactive”. On to `Cc1nc2ccccc2n1Cc1ccc(Cl)cc1`, for which the Potency entry is “inactive”.

For `C[S+](CC[C@H](N)C(=O)O)C[C@H]1O[C@@H](n2cnc3c(N)ncnc32)[C@H](O)[C@@H]1O` (stereo partly drawn), the Potency result was “inactive”.

On to `O=C(O)c1ccccc1Nc1cccc(C(F)(F)F)c1`, for which the Potency result is “inactive”. For `O=C(O)Cc1ccc(-c2ccccc2)cc1`, the Potency result was “inactive”.

These data come from PubChem BioAssay (NCATS).
